Results reported in PubChem BioAssay AID485272 (The Scripps Research Institute Molecular Screening Center, 2010).
Among all 330,000 compounds or so, about 1,300 (0.39%) were called active.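 The calls were made as follows: active = percent inhibition above a cutoff equal to the mean of all tested compounds plus 3 SD (cut at about 15% in these data); inactive = the rest.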 What follows is part of a selection rich in actives, with near analogues and random picks from the rest.

Biological target: Protein-arginine deiminase type-4 (Homo sapiens) (UniProt Q9UM07)
Assay: human PAD4 inhibitors, primary screen, biochemical, fluorescence polarization, 1536-well format (AID 485272);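 also: 0% = PAD4 with RCA probe and DMSO and 100% = probe without PAD4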
Details: recombinant PAD4, RCA probe fluorescence polarization; at 6.36 µM; active compounds read high

Chain of Protein-arginine deiminase type-4 (Homo sapiens) (Q9UM07 whole entry, looked up): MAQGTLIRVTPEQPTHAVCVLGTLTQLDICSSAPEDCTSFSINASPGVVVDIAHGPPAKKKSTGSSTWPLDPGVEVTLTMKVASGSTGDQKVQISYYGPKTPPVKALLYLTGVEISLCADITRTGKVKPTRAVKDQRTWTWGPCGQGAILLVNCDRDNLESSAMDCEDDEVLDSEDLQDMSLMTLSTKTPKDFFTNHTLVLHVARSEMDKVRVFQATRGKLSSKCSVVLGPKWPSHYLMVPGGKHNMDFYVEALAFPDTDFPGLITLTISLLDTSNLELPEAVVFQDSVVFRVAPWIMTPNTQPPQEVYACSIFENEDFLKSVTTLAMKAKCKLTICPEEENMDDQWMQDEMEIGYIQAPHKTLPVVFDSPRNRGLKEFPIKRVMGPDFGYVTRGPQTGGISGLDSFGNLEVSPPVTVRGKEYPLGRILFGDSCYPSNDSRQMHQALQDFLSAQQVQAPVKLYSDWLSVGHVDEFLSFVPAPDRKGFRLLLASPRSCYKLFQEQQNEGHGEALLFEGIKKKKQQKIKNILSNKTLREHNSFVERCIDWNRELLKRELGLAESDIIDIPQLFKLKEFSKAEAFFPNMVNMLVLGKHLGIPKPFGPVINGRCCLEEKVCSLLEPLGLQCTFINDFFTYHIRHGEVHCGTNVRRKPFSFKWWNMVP

inhibition, inactive:
O=Cc1c(NCCc2cccc(F)c2)c2ccccc2[nH]c1=O -4.74%
CC(=O)n1c(C=Nc2ccccc2)c(O)c2ccccc21 -8.69%
CCCCC[C@@H]1C=C(C(=O)O)[C@H](c2ccc(C#N)cc2)N1S(=O)(=O)c1ccc(C)cc1 0.94%
CC(C)CC(=O)NC(=S)Nc1ccc(F)cc1F -0.18%
Cc1ccc(-c2nn(-c3ccccc3)cc2/C=C2\SC(=S)N(CCCCCC(=O)O)C2=O)o1 -0.43%
CCOc1ccc(C(c2c(C)[nH][nH]c2=O)c2c(C)[nH][nH]c2=O)cc1OCC -2.1%
CC(NCCO)C(=O)C12CC3CC(CC(C3)C1)C2 (configuration not stated) -1.18%
COc1ccc([C@H]2CC(=O)C=C(c3ccc(CO)cc3)C2)cc1 1.09%
CCOc1cc2c(cc1OCC)C(C(=O)O)C(c1ccc(OC)c(O)c1)N(C)C2=O (configuration not stated) -1.73%
COc1ccc([C@@H]2[C@@H]3C(=O)N(C(C)(C)C)C(=O)[C@@H]3[C@]3(Cc4ccccc4)C(=O)N(c4cccc(Br)c4)C(=O)N23)cc1 0.18%
CCOC(=O)Cn1nnnc1C -0.83%
CC(C)=C1C2CCC1C1C(=O)N(NC(=O)c3ccco3)C(=O)C21 (configuration not stated) -4.39%
O=C1CCN(Cc2ccc([N+](=O)[O-])cc2)CCN1[C@H](CO)Cc1ccccc1 -1.9%
O=C(Nc1ccc(N2CCOCC2)cc1)c1cccc(S(=O)(=O)N2CCOCC2)c1 -3.19%
CCOc1ccc(S(=O)(=O)N2CCN=C2Cc2ccccc2)cc1C 0.37%
O=c1oc2ccc(C#CC3(O)CCCCC3)cc2cc1-n1cc(-c2ccsc2)nn1 2.6%
Cc1cc(N=Nc2ccc3ccccc3c2)ccc1O 1.91%
Cc1nc2ccccc2nc(C)c1=NOCc1ccc(Cl)cc1Cl -3.19%
Cc1ccc2c(c1)N(C(=O)CCC(=O)NCc1cccnc1)CCO2 -2.36%
COc1cc2ccccc2cc1C(=O)Nc1ccc(N2CCOCC2)cc1 7.08%
Cc1nn(C)c(C)c1NS(=O)(=O)c1ccc(OC(F)(F)F)cc1 -4.79%
Cc1ccc2[nH]c(C(=O)O)c(NC(=O)c3ccccc3[N+](=O)[O-])c2c1 4.63%
CC(=O)c1c(C)[nH]c(C(=O)COC(=O)CCOc2ccc(C)cc2)c1C -5.3%
CN1CCN(S(=O)(=O)c2ccc(NC(=O)C3CCCO3)cc2)CC1 (configuration not stated) 2.71%
COc1ccc(CCNS(=O)(=O)c2cc3c(cc2C)NC(=O)CO3)cc1OC -1.01%
Cc1ccc(-c2nn(-c3ccccc3)cc2/C=C/C(=O)Nc2cccc(S(N)(=O)=O)c2)cc1 -9.63%
COC(=O)CCCC1=CC2=CC(=O)C(C)(OC(=O)c3cccs3)C(=O)C2=CN1c1cccc(C#N)c1 (configuration not stated) 4.64%
COc1ccccc1CNC(=O)C1CCN(S(C)(=O)=O)CC1 3.16%
Cc1cccc(CN2CCN(Cc3cnn(-c4ccccc4F)c3)CC2CCO)n1 (configuration not stated) 8.78%
COC(=O)c1cc(NC(=O)c2cc(C(C)(C)C)nn2Cc2cccc(C)c2)ccc1N1CCOCC1 2.9%
CCOCC(=O)NCc1ccc2c(c1)cc(C)n2C 6.21%
CNC(=S)NNC(=O)c1cccn(Cc2ccccc2)c1=O -2.2%
O=C(Cc1ccc2c(c1)CCCC2)Nc1ccccc1Cl 1.33%
Cc1nn(CC2CC2)c(=O)n1N(C)c1ncc(C(F)(F)F)cc1Cl 0.5%
COc1cc(C(=O)N2C(=O)c3cccc(N)c3C2=O)cc(OC)c1OC -3.66%
Cc1ccc(C)c(S(=O)(=O)N2CCCOC2CNC(=O)C(=O)NC2CCCCC2)c1 (configuration not stated) -5.07%
COc1cc(C(=O)NCc2cc3cc(Cl)ccc3n2C)cc(OC)c1OC 0.12%
COc1ccc(CNC(=O)COc2cccnc2[N+](=O)[O-])cc1 1.13%
O=C(O)COCC(=O)NCc1csc2ccc(Cl)cc12 -2.02%
C=CCOc1c(Br)cc(/C=N\n2nnnc2N)cc1OC -3.76%
COc1ccc(-c2cn3ccc(C)cc3n2)cc1 -3.72%
Cc1nc2ccccc2nc1N/N=C/c1ccc(O)cc1O -3.07%
Cc1nc(C)c(C(=O)Nc2ccc(C)c(F)c2)o1 -0.93%
CCOc1ccc(S(=O)(=O)N2CCCCC2)cc1NC(=O)CN1CCCC1c1cccs1 (configuration not stated) -0.57%
Cc1ccc(S(=O)(=O)NC(=O)COc2ccccc2C)cc1 -0.01%
O=C1COc2ccc(S(=O)(=O)Nc3ccc(OC(F)(F)F)cc3)cc2N1 -0.73%
Cc1cc(C)cc(NC(=O)CN2C(=O)c3ccccc3C2=O)c1 4.21%
N#CC1=C(N)C(C#N)(C#N)[C@H](c2ccsc2)[C@H]2COCC=C12 -0.34%
Cc1nc(N2CCCC2C(=O)O)c2oc3ccccc3c2n1 (configuration not stated) -1.75%
CC(=O)c1cccc(-n2nnnc2SCC(=O)NNC(=O)C2CCCCC2)c1 0.09%

inhibition, active:
CNC(=S)NNC(=O)c1oc2nc(-c3ccccc3)cc(-c3ccco3)c2c1N 19.9%
CC(C)n1cnc2c(NCc3ccccc3)cc(N[C@@H](CO)Cc3ccccc3)cc21 32.9%
COc1ccccc1CNC(=O)C1CCN(c2nc3ccccc3o2)CC1 23%
CCN1CC=C2C(C#N)=C(N)C(C#N)(C#N)[C@H](c3ccoc3)[C@H]2C1 30.4%
O=C(NCCCO)c1cc2c([nH]c3ccccc32)c(-c2ccc(F)cc2)n1 35.7%
c1ccc2c(C[n+]3csc4ccccc43)cccc2c1 58.5%
CN1c2ccc(C=O)c3c(C=O)ccc(c23)N(C)C1(C)C 54.5%
COc1ccc(S(=O)(=O)N2CCOCC2)cc1NC(=O)CSc1ncnc2ccccc12 18.5%
Cc1nn(C)cc1N1C(=O)c2cccc3c(N)ccc(c23)C1=O 26.9%
Oc1ccc(N=Cc2sc3ccccc3c2Cl)cc1 19.9%
COc1ccc(N2CC(C(=O)NCCN3C(=O)S/C(=C\c4cccnc4)C3=O)CC2=O)c(OC)c1 (configuration not stated) 101%
CCOc1c(Br)cc(/C=C2\C(=O)N(CCC#N)N=C2C)cc1OC 57.8%
